Measurements taken from PubChem BioAssay (NCATS).
Results filed as inconclusive are left out. The source made the active and inactive calls. Unless noted, the call rests on the fitted dose curve; in most records, active means well fitted curve in the direction sought with a large enough effect; inconclusive means small, poorly fitted or top-dose-only effect, or another doubt; inactive means no such curve, though single readings can be large; an effect the other way counts as inactive or inconclusive.

Legend:
[1] = Cell Viability - LYMP2-004 (AID 966);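 further: plate controls were DMSO only for no effect and tetraoctylammonium bromide control for full effect; nearly all actives have a fitted effect of over 65% in size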
How it was run: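 Acute toxicity is scored as a concentration-dependent drop in intracellular ATP, quantified by luciferase luminescence, in human lymphoblastoid cells exposed to compound for 24 hr. AC50 derives from Hill-equation modelling.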

[2] = Cell Viability - LYMP2-005 (AID 967);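 further: series mostly up to about 92 µM; plate controls were DMSO only for no effect and 92 µM tetraoctylammonium bromide control for full effect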
How it was run: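 Acute cytotoxicity is scored as a concentration-dependent drop in intracellular ATP in human lymphoblastoid LYMP2-005 cells after 24 h compound treatment. ATP is quantified by luciferase luminescence, and AC50 is derived by Hill-equation modelling.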

[3] = Cell Viability - LYMP2-009 (AID 968);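 further: series mostly up to about 92 µM; 0% = DMSO alone and the full-kill end = tetraoctylammonium bromide at 92 µM; nearly all actives have a fitted effect of over 55% in size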
[4] = Cell Viability - LYMP2-011 (AID 969);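 further: 0% = DMSO only and full inhibition = 92 µM tetraoctylammonium bromide; nearly all actives have a fitted effect of over 60% in size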
How it was run: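 Acute toxicity is scored as a concentration-dependent drop in intracellular ATP of a human lymphoblastoid line after 24 hr treatment. Values are AC50s modeled with the Hill equation.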

[5] = Cell Viability - LYMP2-013 (AID 970);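 further: series mostly up to about 92 µM; 0% = DMSO only and full inhibition = tetraoctylammonium bromide control; nearly all actives have a fitted effect of over 55% in size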
How it was run: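 Acute toxicity was measured in human lymphoblastoid cells (2500/well) exposed to compound titrations for 24 hr, with ATP luminescence (CellTiter-Glo) as read-out and AC50 fitted by Hill equation.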

[6] = Cell Viability - LYMP2-015 (AID 971);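 further: 0% = DMSO only and full effect = 92 µM tetraoctylammonium bromide; nearly all actives have a fitted effect of over 55% in size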
How it was run: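 Acute toxicity was scored as a concentration-dependent drop in intracellular ATP in lymphoblastoid cells after 24 hr compound exposure in complete medium. Detection used CellTiter-Glo luciferase luminescence.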

[7] = Cell Viability - LYMP2-017 (AID 972);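 further: series mostly up to about 92 µM; cells exposed to compound for 24 hours at 37 °C; on the % scale 0 is the no-effect control and ±100 the full control effect; nearly all actives have a fitted effect of over 55% in size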
How it was run: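 Steps: plate 2500 lymphoblastoid cells per well; incubate 5 hr at 37 C; add compound across a concentration series and incubate 24 hr at 37 C; add CellTiter-Glo and read luminescence after 30 min at room temperature; fit Hill curves for AC50.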

[8] = Cell Viability - LYMP2-021 (AID 974)
How it was run: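 Concentration-response cytotoxicity in a human lymphoblastoid line: 24 hr treatment at 37 C in complete culture medium, tetraoctylammonium bromide as positive control, luminescent ATP quantitation as viability measure.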

[9] = Cell Viability - LYMP2-023 (AID 975)
How it was run: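 Concentration-dependent drop in intracellular ATP measures acute cytotoxicity in a human lymphoblastoid line treated for 24 hours in complete culture medium. AC50 values are taken from Hill-equation fits of qHTS data.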

[10] = Cell Viability - LYMP2-025 (AID 976);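 further: series mostly up to about 92 µM; plate controls were DMSO only for no effect and tetraoctylammonium bromide control for full effect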
How it was run: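 In qHTS format, LYMP2-025 lymphoblastoid cells in complete culture medium received compound for 24 hr; ATP-based CellTiter-Glo signal gave viability, with AC50 derived by Hill equation.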

[11] = Cell Viability - LYMP2-002 (AID 977);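 further: series mostly up to about 92 µM; plate controls were DMSO only for no effect and 92 µM tetraoctylammonium bromide for full effect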
How it was run: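 Luminescent ATP readout (CellTiter-Glo, 30 min room temperature) after 24 h compound exposure at 37 C of a human lymphoblastoid line, 2500 cells/well. AC50 values derived by standard Hill fitting of qHTS concentration-response data.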

[12] = Cell Viability - LYMP2-006 (AID 978); further: series mostly up to about 92 µM; on the % scale 0 is the no-effect control and ±100 the full control effect; nearly all actives have a fitted effect of over 60% in size
How it was run: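 Cells are seeded at 2500 per well and rested 5 hr at 37 C. Compounds are added across a concentration series for 24 hr at 37 C, after which ATP is quantified by luciferase luminescence.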

[13] = Cell Viability - LYMP2-007 (AID 979);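 further: cells exposed to compound for 24 h before reading; 0% = DMSO only and the negative end = 92 µM tetraoctylammonium bromide; nearly all actives have a fitted effect of over 60% in size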
How it was run: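 Acute toxicity is scored as a concentration-dependent fall in intracellular ATP in human lymphoblastoid cells treated 24 hr at 37 C, measured by luciferase luminescence; Hill-equation modelling yields AC50.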

[14] = Cell Viability - LYMP2-008 (AID 980); further: on the % scale 0 is the no-effect control and ±100 the full control effect; nearly all actives have a fitted effect of over 60% in size
How it was run: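 Acute cytotoxicity is scored as concentration-dependent loss of cellular ATP in a human lymphoblastoid line after 24 hr treatment at 37 C. ATP is quantified by luciferase luminescence.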

[15] = Cell Viability - LYMP2-010 (AID 981)
How it was run: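 Acute toxicity is scored as a concentration-dependent loss of cellular ATP in human lymphoblastoid cells after 24 hr compound exposure in complete medium. Tetraoctylammonium bromide is the positive control.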

[16] = Cell Viability - LYMP2-012 (AID 982)
[17] = Cell Viability - LYMP2-014 (AID 983);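 further: series mostly up to about 92 µM; plate controls were DMSO only for no effect and 92 µM tetraoctylammonium bromide for full effect; nearly all actives have a fitted effect of over 50% in size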
How it was run: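 Decrease in intracellular ATP after 24 hr treatment at 37 C, measured by luciferase luminescence, indicated cytotoxicity. Concentration-response data were fitted with the standard Hill equation to give AC50.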

[18] = Cell Viability - LYMP2-016 (AID 984)
How it was run: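 Cells were seeded at 2500 per well and rested 5 hr before a 24 hr compound exposure at 37 C. Viability was then gauged as cellular ATP by luciferase luminescence, with AC50 values fitted to the Hill equation.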

[19] = Cell Viability - LYMP2-018 (AID 985);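 further: plate controls were DMSO only for no effect and tetraoctylammonium bromide at 92 µM for full effect; nearly all actives have a fitted effect of over 50% in size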
How it was run: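 Acute cytotoxicity is scored as a concentration-dependent drop in intracellular ATP after 24 hr exposure of the lymphoblastoid line in complete culture medium, measured by luciferase luminescence. Potency is expressed as AC50 from Hill modelling.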

[20] = Cell Viability - LYMP2-020 (AID 986)
How it was run: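 Acute cytotoxicity in a human lymphoblastoid line is scored as a concentration-dependent fall in cellular ATP after 24 hr at 37 C in complete medium. The positive control is tetraoctylammonium bromide, and potency is given as Hill-fit AC50.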

[21] = Cell Viability - LYMP2-022 (AID 987)
How it was run: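 Acute toxicity in a human lymphoblastoid line is scored as decreased intracellular ATP after 24 hr compound treatment at 37 C. ATP is measured by CellTiter-Glo luminescence; curves are fitted with the Hill equation to give AC50.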

[22] = Cell Viability - LYMP2-024 (AID 988)
How it was run: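 Acute toxicity is measured as concentration-dependent loss of intracellular ATP in a human lymphoblastoid line treated 24 hours at 37 C. Luciferase luminescence quantifies ATP; AC50 values come from standard Hill-equation modelling.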

[23] = Cell Viability - LYMP2-026 (AID 989); further: on the % scale 0 is the no-effect control and ±100 the full control effect; nearly all actives have a fitted effect of over 50% in size
How it was run: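 Concentration-dependent loss of intracellular ATP in human lymphoblastoid cells after 24 hr at 37 C, quantified by luciferase luminescence. AC50 derived from standard Hill equation.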

[24] = Cell Viability - LYMP1-002 - Assay at 24 hr (AID 993); further: on the % scale 0 is the no-effect control and ±100 the full control effect
How it was run: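 qHTS, LYMP1-002 lymphoblastoid, 24 h cpd, 37 C, CellTiter-Glo ATP luminescence; AC50 via Hill eq.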

[25] = Cell Viability - LYMP1-002 - Assay at 40 hr (AID 994)
How it was run: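 Viability in the human lymphoblastoid line was measured as intracellular ATP via CellTiter-Glo after 40 hr compound exposure. Tetraoctylammonium bromide served as positive control.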

[26] = molecular target: ATP-dependent 6-phosphofructokinase (Trypanosoma brucei brucei) (UniProt O15648); test: qHTS Assay to Find Inhibitors of T. brucei phosphofructokinase: hit validation (AID 492961);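 further: luminescence reports ADP formed as PFK phosphorylates fructose-6-phosphate with ATP; series mostly up to about 51 µM; on the % scale 0 is the no-effect control and ±100 the full control effect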
ATP-dependent 6-phosphofructokinase (Trypanosoma brucei brucei), sequence (O15648 whole entry, looked up): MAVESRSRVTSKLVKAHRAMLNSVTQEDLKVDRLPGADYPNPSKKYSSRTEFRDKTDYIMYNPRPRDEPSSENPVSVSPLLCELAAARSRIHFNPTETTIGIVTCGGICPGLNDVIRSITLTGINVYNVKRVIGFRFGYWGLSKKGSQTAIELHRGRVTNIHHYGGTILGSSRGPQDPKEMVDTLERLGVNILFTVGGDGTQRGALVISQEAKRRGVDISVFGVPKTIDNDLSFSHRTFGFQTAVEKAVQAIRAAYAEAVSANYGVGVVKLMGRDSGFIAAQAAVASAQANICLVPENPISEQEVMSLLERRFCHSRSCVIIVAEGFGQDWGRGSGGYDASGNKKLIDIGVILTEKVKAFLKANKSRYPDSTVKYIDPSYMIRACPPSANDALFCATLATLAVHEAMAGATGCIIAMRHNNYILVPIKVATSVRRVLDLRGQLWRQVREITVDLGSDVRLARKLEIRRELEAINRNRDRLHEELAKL
How it was run: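 Percent activity derived from corrected luminescence, normalized between 0x and 1x enzyme controls, then fitted to concentration-response curves. Conditions: 1.25 nM PFK, 0.1 mM ATP, 0.5 mM F6P, 45 min RT.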

[27] = molecular target: Ubiquitin carboxyl-terminal hydrolase 1 (Homo sapiens) (UniProt O94782); test: Inhibitors of USP1/UAF1: Pilot qHTS (AID 504865);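 further: rhodamine fluorescence freed from ubiquitin-rhodamine substrate followed over time; top concentration of the series differs between compounds; on the % scale 0 is the no-effect control and ±100 the full control effect; nearly all actives have a fitted effect of over 35% in size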
Ubiquitin carboxyl-terminal hydrolase 1 (Homo sapiens), sequence (O94782 whole entry, looked up): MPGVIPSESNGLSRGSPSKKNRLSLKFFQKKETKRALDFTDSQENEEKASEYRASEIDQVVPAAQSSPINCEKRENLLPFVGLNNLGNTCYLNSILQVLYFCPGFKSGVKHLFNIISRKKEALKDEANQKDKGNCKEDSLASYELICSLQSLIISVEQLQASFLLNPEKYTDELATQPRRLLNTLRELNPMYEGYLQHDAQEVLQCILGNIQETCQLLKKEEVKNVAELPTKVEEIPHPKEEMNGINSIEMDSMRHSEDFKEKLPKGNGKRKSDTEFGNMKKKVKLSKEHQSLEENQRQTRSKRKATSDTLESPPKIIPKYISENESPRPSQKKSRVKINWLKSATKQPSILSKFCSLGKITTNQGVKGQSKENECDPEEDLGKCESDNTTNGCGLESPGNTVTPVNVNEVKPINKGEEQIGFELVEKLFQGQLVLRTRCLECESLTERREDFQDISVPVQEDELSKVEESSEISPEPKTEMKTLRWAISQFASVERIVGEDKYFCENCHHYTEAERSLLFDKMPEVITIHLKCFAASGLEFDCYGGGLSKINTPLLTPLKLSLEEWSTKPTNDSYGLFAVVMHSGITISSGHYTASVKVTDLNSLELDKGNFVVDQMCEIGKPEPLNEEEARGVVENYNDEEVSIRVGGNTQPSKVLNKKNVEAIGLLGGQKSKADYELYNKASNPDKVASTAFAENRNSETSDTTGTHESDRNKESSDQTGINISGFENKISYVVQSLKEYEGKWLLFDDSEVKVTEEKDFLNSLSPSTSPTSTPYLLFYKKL
How it was run: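 In 50mM HEPES pH 7.8 containing 0.5mM EDTA, 1mM TCEP, 0.1 mg/ml BSA and 0.01% Tween-20, 1nM USP1/UAF1 is exposed to compound for 15 min, then Ub-Rho (150nM final) is added and fluorescence is read over time.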

[28] = molecular target: Estrogen receptor (Homo sapiens) (UniProt P03372); test: qHTS assay for small molecule antagonists of estrogen receptor alpha signaling (AID 588513; active means well fitted curve in the direction sought with a large enough effect in the signal ratio, with a control signal flat, not every such curve was filed as active; the % refers to the signal ratio; further: on the % scale 0 is the no-effect control and ±100 the full control effect)
Estrogen receptor (Homo sapiens), sequence (P03372 whole entry, looked up): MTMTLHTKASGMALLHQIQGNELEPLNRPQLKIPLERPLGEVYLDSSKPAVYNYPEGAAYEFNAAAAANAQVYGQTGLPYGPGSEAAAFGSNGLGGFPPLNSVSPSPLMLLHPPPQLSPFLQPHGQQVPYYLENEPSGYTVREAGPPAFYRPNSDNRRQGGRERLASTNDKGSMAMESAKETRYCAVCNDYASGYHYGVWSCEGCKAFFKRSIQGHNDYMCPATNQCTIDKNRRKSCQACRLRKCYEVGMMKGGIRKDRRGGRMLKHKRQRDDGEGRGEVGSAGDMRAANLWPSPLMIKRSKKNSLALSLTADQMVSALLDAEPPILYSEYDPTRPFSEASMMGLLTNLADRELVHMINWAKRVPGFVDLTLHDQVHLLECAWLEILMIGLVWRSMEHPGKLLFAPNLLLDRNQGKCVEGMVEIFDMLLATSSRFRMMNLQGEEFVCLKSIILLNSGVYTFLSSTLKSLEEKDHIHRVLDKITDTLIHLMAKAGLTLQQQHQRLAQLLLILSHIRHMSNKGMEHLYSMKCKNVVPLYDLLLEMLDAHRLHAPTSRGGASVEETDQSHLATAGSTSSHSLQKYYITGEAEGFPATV
How it was run: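 Fluorescence from CCF4 substrate after 2 h at room temperature gave reporter activity; cells had been exposed to compound and 0.5nM 17-beta-estradiol for 18 h at 37 C. Hill-equation fitting yielded IC50 and maximal response.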

[29] = molecular target: Estrogen receptor (Homo sapiens) (UniProt P03372); test: qHTS assay for small molecule agonists of estrogen receptor alpha signaling (AID 588514; calls by dose curve;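 further: 0% = vehicle only and 100% = reference agonist; nearly all actives have a fitted effect of over 70% in size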)
How it was run: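 Reporter-gene assay. […] controls beta-lactamase in HEK 293 GripTite cells; after 18 hrs with compound, CCF4 substrate is added for 2 hrs and fluorescence is read.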

[30] = molecular target: Bile acid receptor (Homo sapiens) (UniProt Q96RI1); test: qHTS assay for small molecule antagonists of farnesoid X receptor signaling (AID 588526; calls by dose curve; further: on the % scale 0 is the no-effect control and ±100 the full control effect)
Bile acid receptor (Homo sapiens), sequence (Q96RI1 whole entry, looked up): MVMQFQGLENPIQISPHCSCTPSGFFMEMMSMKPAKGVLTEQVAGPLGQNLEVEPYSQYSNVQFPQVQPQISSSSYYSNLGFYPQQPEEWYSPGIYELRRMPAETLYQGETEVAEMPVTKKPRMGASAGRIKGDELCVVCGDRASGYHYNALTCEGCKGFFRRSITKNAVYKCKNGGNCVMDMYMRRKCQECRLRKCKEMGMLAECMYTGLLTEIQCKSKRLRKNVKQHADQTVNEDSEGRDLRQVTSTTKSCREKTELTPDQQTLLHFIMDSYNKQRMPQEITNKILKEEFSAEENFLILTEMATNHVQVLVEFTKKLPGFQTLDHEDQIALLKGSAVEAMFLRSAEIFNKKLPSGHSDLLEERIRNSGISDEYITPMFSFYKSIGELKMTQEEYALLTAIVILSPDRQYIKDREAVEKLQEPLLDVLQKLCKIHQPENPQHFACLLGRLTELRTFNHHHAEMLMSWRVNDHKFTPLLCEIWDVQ
How it was run: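 Concentration-response titrations were fitted to the Hill equation for half-maximal inhibition and maximal response, with data normalised to 50 uM chenodeoxycholic acid and DMSO control wells. Cells: FXR-UAS-bla HEK293T, dialyzed FBS.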

[31] = molecular target: Glucocorticoid receptor (Homo sapiens) (UniProt P04150); test: qHTS assay for small molecule antagonists of glucocorticoid receptor signaling (AID 588533; active means well fitted inhibition curve with a large enough effect in the signal ratio, with a control signal flat, not every such curve was filed as active; the % refers to the signal ratio)
How it was run: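 Antagonist-mode qHTS: compound titrations added to GRE-bla HeLa cells, then dexamethasone 2 nM final; 18 h, 37 C. CCF4 FRET fluorescence normalized to dexamethasone and DMSO; IC50 from Hill fit.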

[32] = molecular target: Peroxisome proliferator-activated receptor gamma (Homo sapiens) (UniProt P37231); test: qHTS assay for small molecule agonists of peroxisome proliferator-activated receptor gamma signaling (AID 588536; active means well fitted curve in the direction sought with a large enough effect in the signal ratio, with a control signal flat, not every such curve was filed as active; the % refers to the signal ratio;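 further: 0% = DMSO basal wells and 100% = rosiglitazone at 2 µM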)
Peroxisome proliferator-activated receptor gamma (Homo sapiens), sequence (P37231 whole entry, looked up): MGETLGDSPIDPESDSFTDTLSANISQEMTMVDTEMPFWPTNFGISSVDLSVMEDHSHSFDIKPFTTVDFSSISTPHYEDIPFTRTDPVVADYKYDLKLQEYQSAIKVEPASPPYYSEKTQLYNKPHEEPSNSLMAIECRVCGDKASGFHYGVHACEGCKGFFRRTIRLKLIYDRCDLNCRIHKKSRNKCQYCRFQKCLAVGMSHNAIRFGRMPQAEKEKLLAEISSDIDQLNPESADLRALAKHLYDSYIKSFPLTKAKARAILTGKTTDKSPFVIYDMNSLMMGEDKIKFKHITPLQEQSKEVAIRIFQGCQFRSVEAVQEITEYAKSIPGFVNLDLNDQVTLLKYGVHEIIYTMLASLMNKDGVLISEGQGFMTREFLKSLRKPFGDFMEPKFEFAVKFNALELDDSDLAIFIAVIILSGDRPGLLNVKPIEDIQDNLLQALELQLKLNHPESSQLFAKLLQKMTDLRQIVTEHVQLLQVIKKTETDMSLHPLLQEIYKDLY
How it was run: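 Ratiometric blue/green fluorescence (405 nm excitation; 460 and 530 nm emission) from CCF4-loaded HEK293 reporter cells serves as signal. Exposure to test compounds lasts 16 h at 37 C in medium containing 1% charcoal/dextran-treated serum.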

[33] = qHTS assay for small molecule agonists of retinoid X receptor alpha signaling (AID 588544; calls by dose curve); conditions: HEK293T RXRa-UAS-bla, beta-lactamase reporter, 18 h; 530 nm emission
[34] = molecular target: Retinoic acid receptor RXR-alpha (Homo sapiens) (UniProt P19793); test: as above
Retinoic acid receptor RXR-alpha (Homo sapiens), sequence (P19793 whole entry, looked up): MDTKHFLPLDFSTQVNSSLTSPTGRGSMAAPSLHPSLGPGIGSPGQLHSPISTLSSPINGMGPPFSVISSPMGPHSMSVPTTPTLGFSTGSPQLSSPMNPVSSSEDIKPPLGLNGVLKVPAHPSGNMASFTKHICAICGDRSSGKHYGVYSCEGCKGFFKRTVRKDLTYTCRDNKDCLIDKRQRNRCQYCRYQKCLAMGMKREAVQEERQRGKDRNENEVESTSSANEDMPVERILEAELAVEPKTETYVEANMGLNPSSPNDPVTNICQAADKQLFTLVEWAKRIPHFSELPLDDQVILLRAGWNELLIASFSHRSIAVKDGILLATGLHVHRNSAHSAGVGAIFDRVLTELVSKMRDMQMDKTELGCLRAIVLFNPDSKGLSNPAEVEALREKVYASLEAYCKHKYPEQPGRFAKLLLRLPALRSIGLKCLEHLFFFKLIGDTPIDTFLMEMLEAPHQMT

[35] = molecular target: Thyroid hormone receptor beta (Homo sapiens) (UniProt P10828); test: qHTS assay for small molecule agonists of thyroid hormone receptor beta signaling (AID 588545; calls by dose curve;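 further: 0% = DMSO only and 100% = 10 nM T3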)
Thyroid hormone receptor beta (Homo sapiens), sequence (P10828 whole entry, looked up): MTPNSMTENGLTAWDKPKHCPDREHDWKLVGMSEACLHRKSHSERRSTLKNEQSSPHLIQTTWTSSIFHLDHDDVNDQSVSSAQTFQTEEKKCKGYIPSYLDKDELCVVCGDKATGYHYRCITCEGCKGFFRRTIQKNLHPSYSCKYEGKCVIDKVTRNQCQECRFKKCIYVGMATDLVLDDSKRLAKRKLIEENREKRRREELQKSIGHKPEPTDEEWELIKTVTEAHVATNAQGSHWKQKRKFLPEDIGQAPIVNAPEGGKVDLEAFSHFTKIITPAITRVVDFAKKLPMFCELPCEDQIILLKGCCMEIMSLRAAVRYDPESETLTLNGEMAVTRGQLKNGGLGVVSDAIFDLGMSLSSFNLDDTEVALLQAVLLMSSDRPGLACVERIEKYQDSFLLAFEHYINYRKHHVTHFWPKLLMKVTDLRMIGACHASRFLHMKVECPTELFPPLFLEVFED
How it was run: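 Compounds were tested as agonists in TR-UAS-bla-GripTite HEK 293 cells. After 18 hrs at 37 C, CCF4 substrate was added and fluorescence read after 2 hrs at room temperature.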

[36] = molecular target: Thyroid hormone receptor beta (Homo sapiens) (UniProt P10828); test: qHTS assay for small molecule antagonists of thyroid hormone receptor beta signaling (AID 588547; active means well fitted inhibition curve with a large enough effect in the signal ratio, with a control signal flat, not every such curve was filed as active; the % refers to the signal ratio); conditions: TR-UAS-bla HEK293, beta-lactamase ratio, antagonist mode, 18 h
How it was run: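 TR-UAS-bla GripTite HEK293 cells in 2% charcoal/dextran FBS medium were preincubated 4 h at 37 C, given compound (0.59 nM to 92 uM) plus 0.4 nM T3 (final) for 18 h, then CCF4 for 2 h at RT; Hill fit gave IC50.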

[37] = molecular target: Voltage-gated inwardly rectifying potassium channel KCNH2 (Homo sapiens) (UniProt Q12809); test: qHTS Assay for Small Molecule Inhibitors of the Human hERG Channel Activity (AID 588834);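 further: top concentration of the series differs between compounds; on the % scale 0 is the no-effect control and ±100 the full control effect; lower thallium flux fluorescence means stronger hERG block; nearly all actives have a fitted effect of over 50% in size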
Voltage-gated inwardly rectifying potassium channel KCNH2 (Homo sapiens), sequence (Q12809 whole entry, looked up): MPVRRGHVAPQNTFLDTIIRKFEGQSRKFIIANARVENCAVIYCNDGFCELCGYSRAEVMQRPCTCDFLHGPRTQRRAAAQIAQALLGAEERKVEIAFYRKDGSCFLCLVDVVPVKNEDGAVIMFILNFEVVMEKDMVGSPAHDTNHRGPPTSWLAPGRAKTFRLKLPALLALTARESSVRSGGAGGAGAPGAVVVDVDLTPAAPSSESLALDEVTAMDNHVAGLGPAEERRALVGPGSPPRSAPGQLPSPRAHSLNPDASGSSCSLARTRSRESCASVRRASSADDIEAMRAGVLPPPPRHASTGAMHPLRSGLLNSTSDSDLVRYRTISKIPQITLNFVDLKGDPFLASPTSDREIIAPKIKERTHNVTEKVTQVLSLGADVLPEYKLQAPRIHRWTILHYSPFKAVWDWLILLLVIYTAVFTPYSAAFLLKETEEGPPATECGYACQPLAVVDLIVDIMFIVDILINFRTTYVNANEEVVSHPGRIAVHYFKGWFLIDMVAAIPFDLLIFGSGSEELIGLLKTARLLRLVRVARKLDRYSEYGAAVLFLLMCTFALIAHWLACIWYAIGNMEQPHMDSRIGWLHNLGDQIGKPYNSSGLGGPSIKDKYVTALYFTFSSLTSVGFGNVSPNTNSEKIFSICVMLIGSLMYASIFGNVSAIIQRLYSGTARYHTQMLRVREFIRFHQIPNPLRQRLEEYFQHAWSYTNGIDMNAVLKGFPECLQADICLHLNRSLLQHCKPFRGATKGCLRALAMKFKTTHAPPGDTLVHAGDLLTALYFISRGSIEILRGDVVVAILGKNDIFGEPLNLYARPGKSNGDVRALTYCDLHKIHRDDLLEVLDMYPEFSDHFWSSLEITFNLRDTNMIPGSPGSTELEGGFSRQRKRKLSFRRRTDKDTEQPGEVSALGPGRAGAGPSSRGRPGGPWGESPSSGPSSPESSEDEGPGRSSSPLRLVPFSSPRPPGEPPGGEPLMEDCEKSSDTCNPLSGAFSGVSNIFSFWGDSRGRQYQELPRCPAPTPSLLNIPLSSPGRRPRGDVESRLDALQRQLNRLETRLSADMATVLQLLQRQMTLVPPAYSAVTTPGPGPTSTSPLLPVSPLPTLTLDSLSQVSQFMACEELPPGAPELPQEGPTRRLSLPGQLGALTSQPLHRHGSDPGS
How it was run: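 hERG-BacMam U2OS, 2000 cells/well; 0.7X FluxOR loading 1 hr RT dark; cpd ~10 min 37 °C; stim buffer; FDSS fluorescence 2 min @ 1 s; AC50 Hill fit.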

[38] = S16 Schwann cell viability assay (CellTiter-Glo assay) (AID 624031);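 further: series mostly up to about 58 µM; plate controls were DMSO-treated cells for no effect and cell-free wells for full effect; nearly all actives have a fitted effect of over 70% in size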
How it was run: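 This viability control uses native rat S16 Schwann cells grown in DMEM plus 10% FBS. After a 24 h compound treatment at 37 °C, CellTiter-Glo luminescence reports ATP content, scaled against DMSO-treated and cell-free wells.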

[39] = S16 Schwann cell PMP22 intronic element beta-lactamase assay (AID 624044; calls by dose curve;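 further: 0% = DMSO and -100% = potassium clavulanate positive control; nearly all actives have a fitted effect of over 15% in size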)
How it was run: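 Rat S16 Schwann cells with beta-Lac driven by a PMP22 intronic element, compound-treated 24 h at 37 °C. LiveBLAzer FRET B/G read: 460 nm normalized to potassium clavulanate vs DMSO; 535 nm FRET as viability; concentration-effect curves classified.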

C[C@@H]1[C@H](O)[C@@H](C)/C=C/C=C/C=C/C=C/C=C/C=C/C=C/[C@H](O[C@@H]2O[C@H](C)[C@@H](O)[C@H](N)[C@@H]2O)C[C@@H]2O[C@](O)(C[C@@H](O)C[C@@H](O)[C@H](O)CC[C@@H](O)C[C@@H](O)CC(=O)O[C@H]1C)C[C@H](O)[C@H]2C(=O)O
inactive: outcome [1] | outcome [2] | outcome [3] | outcome [4] | outcome [5] | outcome [6] | outcome [7] | outcome [8] | outcome [9] | outcome [10] | outcome [11] | outcome [12] | outcome [13] | outcome [14] | outcome [15] | outcome [16] | outcome [17] | outcome [18] | outcome [19] | outcome [20] | outcome [21] | outcome [22] | outcome [23] | outcome [24] | outcome [25] | outcome [26] | Potency [27] | outcome [28] | outcome [29] | Potency [30] | Potency [31] | outcome [32] | outcome [34] | outcome [35] | activity change % (negative = inhibition) [36] 2.02% | Potency [37] | outcome [38] | outcome [39]
19.3%: max response [33]
